Assay outcomes deposited in PubChem by Broad Institute.
These entries were drawn from the full list.
aSyn 5UTR act = Activators working through SNCA 5'UTR binding (MLPCN); AID 1814; 300,000 compounds, 7.1% hits; alpha-synuclein 5'UTR reporter, activators screen; activity score, % (tested at 7.5 µM), hits read low; in the data active = activity score below about -60%
* = called active by the depositor.

SMILES | aSyn 5UTR act
C=CCn1c(SCc2c(C)noc2C)nc2sc3c(c2c1=O)CCCCC3 | 65
O=C(NN=C1CCCCCC1)c1c[nH]c2ccccc12 | -77*
Clc1ccc(/C=N/NC2=Nc3cccc4cccc2c34)cc1 | -191*
O=C(NNc1cccc(Cl)n1)c1ccc(Cl)cc1Cl | -81*
Cc1ccccc1NC(=O)C1Cc2ccccc2CN1C(=O)c1ccco1 (stereo not drawn) | -132*
Cc1cccc(C(=O)Nc2nnc(-c3ccc(C(C)(C)C)cc3)s2)c1 | -102*
Cc1cc(OCC(=O)N2CCCCCC2)ccc1[N+](=O)[O-] | -148*
CCS(=O)(=O)N1CCC(C(=O)Nc2ccc3c(c2)CCC3)CC1 | -83*
COc1ccc(-n2nnnc2-c2cccc(OC)c2)cc1 | 64
Cc1nn2c(N)c(-c3ccccc3)cnc2c1-c1ccc(Cl)cc1 | -193*
O=C(O)C(=O)/C(=C\c1cccc(Cl)c1)c1ccc2ccccc2n1 | -80*
CC(=O)Nc1ccc(S(=O)(=O)N(Cc2cc3ccc(C)cc3[nH]c2=O)CC2CCCO2)cc1 (stereo not drawn) | 82
COc1ccc(CCc2nnc(CCC(=O)NCc3cc(C(C)C)no3)o2)cc1 | -99*
CNS(=O)(=O)c1ccc(NC(=O)Nc2cccc(F)c2)cc1 | -89*
COc1ccccc1Nc1nnc(SCC(=O)N2CCCC2)s1 | -77*
CCn1nc(C)c(/C=N/NC(=O)c2c[nH]c3ccccc23)c1C | -175*
O=C(Nc1ccc(Cl)cc1)Nc1ccccc1CC[N+](=O)[O-] | -97*
COc1cc2ccccc2cc1C(=O)Nc1ccc(N2CCN(C)CC2)cc1 | -176*
Cc1c(C(=O)NCCCN2CCCCC2)oc2ccc3c(c12)C(O)CC1(CCCCC1)O3 (stereo not drawn) | 76
C/C(=N\Nc1ccc([N+](=O)[O-])cc1)c1ccc(N)cc1 | -101*
Cc1ccc(-c2nc(C=Nc3ccc(O)cc3)c(O)o2)cc1 | -95*
COc1ccc(NC(=O)Nc2ncccc2C)cc1 | -157*
Fc1ccc(CSc2ccc(-c3cccs3)nn2)cc1 | -121*
COC(=O)Cn1ncn2c(cc3oc(C)cc32)c1=O | -118*
CCc1ccc2[nH]c(C(=O)Nc3ccc4c(c3)OCO4)cc2c1 | -94*
SMILES | aSyn 5UTR act
Nc1nc(COc2ccccc2)cs1 | -67*
COc1ccccc1C(=O)Nc1nnc(C)s1 | -211*
O=C(COc1ccc(Cl)cc1[N+](=O)[O-])NC1CCCCC1 | -119*
Cc1cc(/C=C(\C#N)C(=O)NCc2ccco2)c(C)n1-c1cccnc1 | -100*
CC(C)(C)c1csc(N/N=C/c2ccc(O)cc2)n1 | -165*
CC1Oc2ccccc2N(CC(=O)NCc2ccc3c(c2)OCO3)C1=O (stereo not drawn) | -106*
CC1=NN(c2ccccc2)C(=O)/C1=C/c1c(O)n(-c2ccc(F)cc2)[nH]c1=O | -134*
O=C(O)C(=O)/C(=C\c1ccc(Cl)cc1)c1ccc2ccccc2n1 | -226*
Cc1nc(-c2ccc(NC(=O)c3ccco3)cc2)cs1 | 57
COc1ccccc1Oc1ccc(NC(=O)c2ccccc2)cc1 | -91*
COc1ccccc1C(=O)Nc1nnc(-c2ccco2)s1 | -168*
CC1CCC(NC(=O)C2CCN(c3c4c(nc5ncnn35)CCC4)CC2)CC1 (stereo not drawn) | -65*
Cc1nc2c(-c3ccc(F)cc3)cnn2c(N)c1-c1ccc(F)cc1 | -150*
Cc1ccc2cc(CCNC(=O)c3ccco3)c(=O)[nH]c2c1C | -138*
C/C(=N\N1CCN(Cc2ccccc2)CC1)c1ccco1 | -80*
COc1ccc(Nc2oc(-c3ccc(OC)cc3)nc2C#N)cc1 | -132*
COc1cc2c(cc1OC)CN(c1ccc(F)cc1[N+](=O)[O-])CC2 | -79*
c1ccc(-c2cn(CC3CCCCC3)nn2)cc1 | -200*
COc1ccccc1CNC(=O)[C@@H]1CCCN1S(=O)(=O)c1ccc(C)cc1 | -113*
COc1cc(-c2nc(-c3ccccn3)no2)cc(OC)c1OC | -163*
COc1cc(OC)cc(C(=O)Nc2sc3c(c2C(N)=O)CCC3)c1 | -105*
COc1cc(CNc2ccc(NC(C)=O)cc2)ccc1OCc1ccccc1C | -122*
N/C(=N\OC(=O)Nc1ccc(Cl)cc1)c1ncc(C(F)(F)F)cc1Cl | -73*
CC(C)=CC(=O)Nc1ccc(Br)cc1 | -191*
COc1cccc(CNC(=O)CN2C(=O)CSc3ccc(S(=O)(=O)N4CCCCC4)cc32)c1 | -160*
SMILES | aSyn 5UTR act
CN(C)/C=C(\C#N)C(=O)N/N=C/c1ccccc1 | -69*
CCOc1cccc(C(=O)NC(=S)Nc2ccc3c(c2)OCCO3)c1 | -87*
Cn1cnc2cc(NC(=O)COc3ccccc3)ccc21 | -117*
COc1ccc(C2CC(c3ccccc3OC(=O)/C=C/c3ccccc3)=NN2C(C)=O)cc1 (stereo not drawn) | -69*
COc1ccc(OCc2ccc(C(=O)O)cc2)cc1 | -111*
Cc1cc2ccccn2c1C(=O)Nc1ccccc1 | -109*
Oc1csc(Cc2nc(-c3ccc(Br)cc3)cs2)n1 | -291*
CC(C)(C)c1ccc(Cn2cnc(-c3ccc([N+](=O)[O-])cc3)c2)cc1 | -119*
S=C(NCC1CCCO1)Nc1ccc(Cl)c(Cl)c1 (stereo not drawn) | -86*
O=C(CC(=O)c1ccccc1)Nc1ccc(Cl)cc1 | -174*
O=[N+]([O-])c1ccc(-c2csc(NN=C3CCCC3)n2)cc1 | -177*
COc1ccc(/C=C2\SC(=S)N(Cc3cccnc3)C2=O)cc1C | -127*
CCc1ccc2c(c1)C(c1ccc([N+](=O)[O-])cc1)=NNC(c1ccc(F)cc1)=N2 | -79*
Cc1ccc(C(=O)O/N=C(\N)c2ccccc2)c(Cl)c1 | 85
Cc1cc(C)c(OCC(=O)Nc2cccc(O)c2)cc1C | -114*
COc1ccc(OC)c(NC(=O)c2nc3ccccc3s2)c1 | -168*
CC(=O)Nc1ccc(N/C=C/C(=O)c2ccco2)cc1 | -323*
Cc1ccc(OCCCCCN2CCOCC2)c(Cl)c1 | -74*
C=CCNC(=S)NNC(=O)COc1ccc2cc(Br)ccc2c1 | -157*
Cc1ccccc1C(=O)N1CCc2cc(-c3csc(NC(=O)CN4CCCC4)n3)ccc21 | -99*
Nc1ccc(-c2cc(N)n(-c3ccccc3)n2)cc1 | -104*
Cc1ccc(Cl)cc1Nc1nc(-c2sc(NC(=O)c3cccc(Cl)c3)nc2C)cs1 | -201*
CN1CCN(C2=C(Cl)C(=O)N(C3CCCCC3)C2=O)CC1 | -84*
CCc1ccc(C(=O)NNc2ccccc2F)cc1 | -83*
COc1cccc(Nc2nc(-c3sc(C)nc3C)cs2)c1 | -103*
SMILES | aSyn 5UTR act
COCCNC(=O)c1ccc2c(Cl)c3c(nc2c1)CCC3 | -145*
CN1CCc2c(sc3c2C(=O)NC(c2cn(Cc4ccccc4)c4ccccc24)N3)C1 (stereo not drawn) | 64
COc1ccc(C2=NN(S(C)(=O)=O)C(c3cccs3)C2)cc1OC (stereo not drawn) | -115*
COc1cccc(-c2nnn(CC(=O)N3CCCCC3)n2)c1 | -74*
COc1ccc(/C=C/c2nc(-c3ccccc3O)n[nH]2)cc1OC | -132*
CCOc1cc(CNc2ccc3c(c2)CCC3)ccc1O | -119*
O=C(Nc1ncccc1Cl)c1ccc2c(c1)OCCO2 | -119*
CCOC(=O)C1CCCN(C(=O)c2cc3cc4ccc(OC)cc4nc3o2)C1 (stereo not drawn) | -101*
CCn1c(=NC(=O)c2ccco2)sc2cccc(F)c21 | -126*
CCC(CO)Nc1ncnc2c1cnn2-c1ccc(OC)cc1 (stereo not drawn) | -75*
O=C(O)c1cccc(Nc2ncnc3c2cnn3-c2ccccc2)c1 | -101*
